Results filed as inconclusive are left out. The source made the active and inactive calls. The call rests on the fitted dose curve; in most records, active means well fitted inhibition curve with a large enough effect; inconclusive means small, poorly fitted or top-dose-only effect; inactive means flat fitted curve, though single readings scatter.

Chain of Luciferin 4-monooxygenase (Photinus pyralis) (P08659 whole entry, looked up): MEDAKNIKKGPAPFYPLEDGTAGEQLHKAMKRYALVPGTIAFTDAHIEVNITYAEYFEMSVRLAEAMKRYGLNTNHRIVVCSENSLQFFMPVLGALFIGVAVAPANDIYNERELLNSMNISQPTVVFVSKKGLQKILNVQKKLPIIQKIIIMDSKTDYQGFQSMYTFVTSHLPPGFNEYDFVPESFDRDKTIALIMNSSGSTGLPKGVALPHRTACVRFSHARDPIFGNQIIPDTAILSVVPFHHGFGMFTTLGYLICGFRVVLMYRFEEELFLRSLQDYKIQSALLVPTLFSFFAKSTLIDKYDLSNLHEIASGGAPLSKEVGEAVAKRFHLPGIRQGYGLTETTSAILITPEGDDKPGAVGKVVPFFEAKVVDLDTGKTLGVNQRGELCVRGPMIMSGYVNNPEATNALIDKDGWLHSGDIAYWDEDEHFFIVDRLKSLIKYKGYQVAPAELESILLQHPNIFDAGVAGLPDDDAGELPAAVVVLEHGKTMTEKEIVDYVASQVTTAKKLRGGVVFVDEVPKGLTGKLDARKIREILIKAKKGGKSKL

The assay deals with Luciferin 4-monooxygenase (Photinus pyralis) (UniProt P08659). Put plainly: FLuc inhibitory activity for the follow-up compounds in a biochemical assay with Km concentrations of substrate and 500microM CoASH. Particulars: purified FLuc, Km substrates + 500 uM CoASH, luminescence; series mostly up to 57.5 µM; activity change, negative = inhibition: at the top concentration. The text has this:
NCGC Assay Overview: Firefly (Photinus pyralis) luciferase is one of the most commonly used transcriptional reporters. It is considered one of the more dynamically responsive reporters - that is, responsive to changes in reporter transcription - as it requires no post-translational modifications and is enzymatically active directly after protein synthesis (Wood, 1998). With no endogenous expression in mammalian cells and without the requirement of external excitation, it offers very little background signal, thus generally providing excellent signal to background for most assays. Previous profiling work to determine the prevalence of compounds that affect FLuc enzymatic activity (PubChem AID 411) identified that ~3% of the MLSMR library (then at ~72K) inhibited FLuc. […] Of the compounds identified in this profile that inhibited FLuc, 151 compounds were selected for further analysis, in an effort to better understand their mode of inhibiting FLuc. The assay described here was to determine the activity of the compounds in an FLuc assay that contained KM concentrations of substrates and 500uM CoASH.
NCGC Assay Protocol Summary: Reagents: 50mM Tris acetate, pH 7.5; 10mM Mg acetate; 10uM D-luciferin (Sigma #L9504); 10uM ATP; 0.01% Tween-20; 0.05% BSA; 10nM P. pyralis luciferase (Sigma #L9506); 500 uM CoASH Control compounds used were two known firefly luciferase inhibitors (3-(5-(3-chlorophenyl)-1,2,4-oxadiazol-3-yl)benzoic acid and 5-(2-fluorophenyl)-3-phenyl-1,2,4-oxadiazole), and DMSO. Three microliters containing firefly luciferase substrates in buffer (final concentrations: 50mM Tris acetate, pH 7.5, 10mM Mg acetate, 0.01% Tween-20, 0.05% BSA, 10uM D-luciferin, 10uM ATP, and 500 uM CoASH) are dispensed into each well of a Greiner white, solid-bottom 1536-well format plate using a flying reagent dispenser (FRD). These assay plates were then treated with 23nL of compound or DMSO using a Kalypsys pin tool, which allows for delivery of a 12-point intraplate titration of each compound to the assay plate (quantitative HTS), with a final compound concentrations ranging from approximately ~60uM to 0.3nM. One microliter of firefly luciferase in 500mM Tris-acetate buffer was then delivered by FRD to each well for a final enzyme concentration of 10nM. Luciferase activity was then measured using a ViewLux CCD imager (PerkinElmer), with an average exposure time of 2-30 seconds (2X binning, medium/high gain).
In the case of `O=C(Nc1ccccc1C(=O)O)c1cccc(NC(=O)c2ccco2)c1`, the Potency is 6510 nM (active).
Still for that read-out and setting: under `Cn1c(N/N=C/c2cc3ccccc3nc2Cl)nc2ccccc21` stands 23.1 nM (active); under `O=C(O)c1cccc(NC(=O)c2ccccc2NC(=O)c2ccco2)c1`, 20600 nM (active).
As for `O=C(Nc1ccccc1C(=O)O)c1cc(S(=O)(=O)NCc2ccccc2)ccc1Cl`, the “activity change, negative = inhibition” value is -9.7% (inactive).
Same read-out and setting: under `O=C(O)c1cccc(NC(=O)c2cccc(S(=O)(=O)Nc3cccc(F)c3)c2)c1` stands -7.88% (inactive).
As to `CCOc1ccc2nc(NC(=O)Cc3cccs3)sc2c1`, the Potency is 5800 nM (active).
Still for that read-out and setting: under `CCOc1ccc2nc(NC(=O)c3ccccn3)sc2c1` stands 163 nM (active); under `O=C(Nc1ccccc1C(=O)O)c1cccc(NC(=O)c2ccccc2Br)c1`, 14600 nM (active).
On the same count and under the same terms, under `O=C(O)c1cccc(NC(=O)c2ccc(Cl)c(S(=O)(=O)N3CCCCCC3)c2)c1` stands 2910 nM (active); under `CCOc1ccc2nc(NC(=O)c3ccccc3)sc2c1`, 206 nM (active); under `Cc1c(NC(=O)C(C)(C)C)cccc1-c1nc2ccccc2s1`, 1460 nM (active).
As to `Cc1ccccc1C(=O)Nc1cccc(C(=O)Nc2ccccc2C(=O)O)c1`, the Potency was 16300 nM (active).
For the molecule `COc1ccc2nc(NC(=O)CCc3nc(-c4ccccc4F)no3)sc2c1`, the “activity change, negative = inhibition” value is -17.4% (inactive).
As to `CC(=O)Nc1cccc(C(=O)Nc2ccccc2C(=O)O)c1`, the Potency was 20600 nM (active).
Still for that read-out and setting: the result for `COc1ccc2nc(NC(=O)c3ccc4ncsc4c3)sc2c1` reads 651 nM (active); that for `Cc1ccc(C(=O)O/N=C(\N)c2ccccn2)cc1`, 9.2 nM (active).
The same measure, in the same setting: the result for `CC(=O)Oc1ccc(C(=O)Nc2ccccc2C(=O)Nc2ccc(C(=O)O)cc2)cc1` reads 1460 nM (active).
In the case of `O=C(Nc1cccc(-c2nc3ccccc3s2)c1)c1cc(-n2cnnc2)ccc1Cl`, the Potency was 3660 nM (active).
Consider `COc1ccc(C(=O)Nc2ccccc2C(=O)Nc2ccc(C(=O)O)cc2)cc1`, for which the Potency is 517 nM (active).
Same read-out and setting: the result for `O=C(Nc1ccccc1C(=O)O)c1ccc(NC(=O)C2CCCCC2)cc1` reads 5170 nM (active).
Turning to `COc1ccc(-c2nc3ccccc3s2)cc1NC(=O)c1ccc(F)cc1`, the “activity change, negative = inhibition” value is -19.4% (inactive).
With `Nc1ccc(-c2nc3ccc(N)cc3s2)cc1`, the Potency was 116 nM (active).
Consider `O=C(Nc1ccccc1-c1nc2ccccc2s1)c1ccc(Br)o1`, for which the “activity change, negative = inhibition” value is -3.85% (inactive).
`COc1ccc2nc(NC(=O)c3cccs3)sc2c1`: the Potency was 13000 nM (active).
Consider `COc1ccc2nc(NC(=O)c3ccc(S(=O)(=O)N4CCCC(C)C4)cc3)sc2c1` (stereo not given), for which the “activity change, negative = inhibition” value is -6.31% (inactive).
Still for that read-out and setting: the result for `Cc1ccc(C(=O)Nc2ccc(C(=O)O)cc2)cc1S(=O)(=O)NCc1ccccc1` reads -14.4% (inactive).
On to `COc1ccc(C(=O)Nc2nc3ccc(OC)cc3s2)cc1`, for which the Potency was 580 nM (active).
For `O=C(Cc1ccccc1)Nc1ccccc1C(=O)Nc1ccc(C(=O)O)cc1`, the “activity change, negative = inhibition” value is -13.8% (inactive).
Take `Cc1ccc(C(=O)Nc2ccccc2C(=O)O)cc1S(=O)(=O)N1CCCCCC1`: the Potency was 919 nM (active).
Same read-out and setting: under `Cc1c(NC(=O)c2cccs2)cccc1-c1nc2ccccc2s1` stands 3260 nM (active); under `O=C(O)c1ccc(NC(=O)c2ccccc2NC(=O)c2ccccc2Br)cc1`, 16300 nM (active); under `CC(C)c1ccc(-c2nc3ccccc3s2)cc1`, 13 nM (active).
For `COc1ccc2nc(NC(=O)c3ccccc3C(=O)O)sc2c1`, the Potency is 6510 nM (active).
Still for that read-out and setting: under `CCOc1ccc(C(=O)Nc2ccccc2C(=O)O)cc1` stands 410 nM (active).
Same read-out and setting: the result for `O=C(Cc1ccc(Cl)cc1)Nc1cccc(C(=O)Nc2ccccc2C(=O)O)c1` reads 25900 nM (active).
Same read-out and setting: the result for `Cc1ccc(C(=O)Nc2cccc(C(=O)O)c2)cc1S(=O)(=O)N1CCCC1` reads 5170 nM (active); that for `CCn1c(C)nc2cc(-c3nc4n(n3)Cc3ccccc3-4)ccc21`, 14.6 nM (active); that for `Cc1ccc2nc(-c3ccc(N)cc3)sc2c1`, 32.6 nM (active).
Take `O=C(Nc1ccccc1C(=O)O)c1cc(S(=O)(=O)Nc2ccccc2)ccc1Cl`: the “activity change, negative = inhibition” value was -4.97% (inactive).
The same measure, in the same setting: the result for `CC(C)Oc1ccc(C(=O)Nc2ccc(-c3nc4ccccc4s3)cc2)cc1` reads -11.1% (inactive).
